Compound activity (PubChem)
CHX counter: counter-screen for Shiga toxin inhibitors: cycloheximide protein synthesis inhibition. cell reporter, cycloheximide protein synthesis inhibition counterscreen. max response, %. actives 12% (n = 300,000); in the data active means max response mostly above about 13%, no sharp cut-off; inactive means mostly below about 14%; further: read at 38.3 µM for the half of the compounds with a filed dose; 0% is about no effect
Shiga toxin inh: blocks Shiga toxin action in Vero cells. inhibition, % at 38.7 µM. actives 9.2% (n = 290,000). Vero cells, Shiga toxin protein synthesis inhibition reporter; in the data active means inhibition mostly above about 28%, no sharp cut-off; inactive means mostly below about 43%; further: 0% is about no effect
Sm TGR inh: inhibitors of Schistosoma mansoni thioredoxin glutathione reductase | Q962Y6 | purified TGR, DTNB reduction, TNB absorbance 405 nm | Potency, µM (series often up to 114 µM), for the others: top-dose activity change, negative = inhibition, hits mostly inhibitors | actives 3% (n = 360,000); further: potency means the concentration at half of the fitted maximal effect; on the % scale 0 is the no-effect control and ±100 the full control effect; nearly all actives have a fitted effect of over 60% in size
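First, TGR (20 nM dispensed) and NADPH were mixed with compound. Second, a 15 min room-temperature incubation followed. Third, further NADPH and then DTNB were added to start the reaction. Finally, TNB absorbance was monitored kinetically.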
LmPK inhibitor: inhibitors of Leishmania mexicana pyruvate kinase | purified LmPK, Kinase-Glo ATP luminescence, 1 h | Potency, µM (highest dose often 57.5 µM), for inactives: top-dose activity change, negative = inhibition, hits mostly inhibitors | actives 0.37% (n = 290,000); further: potency means the concentration at half of the fitted maximal effect; on the % scale 0 is the no-effect control and ±100 the full control effect
Target sequence (Q27686 whole entry, looked up): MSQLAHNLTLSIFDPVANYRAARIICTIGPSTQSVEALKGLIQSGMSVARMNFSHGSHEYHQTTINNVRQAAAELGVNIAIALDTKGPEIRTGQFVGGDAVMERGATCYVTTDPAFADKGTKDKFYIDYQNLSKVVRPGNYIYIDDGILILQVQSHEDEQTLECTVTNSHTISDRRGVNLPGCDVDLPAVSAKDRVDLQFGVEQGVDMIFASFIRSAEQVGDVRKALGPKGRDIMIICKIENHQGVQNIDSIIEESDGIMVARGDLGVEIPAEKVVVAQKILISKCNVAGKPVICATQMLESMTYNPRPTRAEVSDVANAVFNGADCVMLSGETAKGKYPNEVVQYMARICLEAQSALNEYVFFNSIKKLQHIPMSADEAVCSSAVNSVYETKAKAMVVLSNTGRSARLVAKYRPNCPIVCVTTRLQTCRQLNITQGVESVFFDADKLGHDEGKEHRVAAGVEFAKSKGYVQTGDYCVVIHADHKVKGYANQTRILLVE
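Purified LmPK (0.1 nM) converted ADP (0.1 mM) to ATP with PEP (0.5 mM) in imidazole buffer pH 7.2 with KCl and MgCl2, 1 h at room temperature. ATP was read by Kinase-Glo luminescence; data normalized to uninhibited and no-enzyme controls.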
Tb PYK inh: T. brucei pyruvate kinase inhibition | TbPYK enzyme, Kinase-Glo Plus ATP luminescence, 45 min | actives 0.12% (n = 410,000) | Q57TT1 | AID 624173 | Potency, µM (titrated, usually from 76.8 µM), for inactives: at the top dose activity, negative = inhibition, most hits filed as inhibitors; further: potency means the concentration at half of the fitted maximal effect; on the % scale 0 is the no-effect control and ±100 the full control effect; nearly all actives have a fitted effect of over 50% in size
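Enzyme and substrate buffer are dispensed first and compound is pin-transferred. ADP at 130 uM final then starts the reaction, which runs 45 min at room temperature. Detection reagent is added for 10 min before luminescence is imaged.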
Giardia FBPA inh: inhibitors of Giardia lamblia fructose-1,6-bisphosphate aldolase; A8B2U2; purified Giardia FBPA; Potency, µM (series often up to 59.6 µM), for inactives: at the highest dose activity, negative = inhibition, actives largely listed as inhibitors; actives 0.71% (n = 290,000); further: potency means the concentration at half of the fitted maximal effect; on the % scale 0 is the no-effect control and ±100 the full control effect; nearly all actives have a fitted effect of over 55% in size
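Giardia FBPA (40 nM reagent) was preincubated 10 min at RT with compound (up to 57.5 uM final), then substrate plus GAPDH/TPI/NAD/arsenate coupling system with diaphorase/resazurin was added; resorufin fluorescence (525/598 nm) was read after 20 min.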
* marks the source's active call; other numbers are inactive results; [ ] = remark or other dose. This is one part of a sample in which hits are shown more often than they occur. Unless noted, the call rests on the fitted dose curve; in most records, active means well fitted curve in the direction sought with a large enough effect; inconclusive means small, poorly fitted or top-dose-only effect, or another doubt; inactive means no such curve, though single readings can be large; an effect the other way counts as inactive or inconclusive.

Screening O=C(N/N=C/C(Cl)=C/c1ccccc1)c1ccco1 returned CHX counter 51*, Shiga toxin inh 71*, Sm TGR inh -12%, LmPK inhibitor 2%, Tb PYK inh 0% and Giardia FBPA inh -1%.
COc1cc(OC)c(NS(=O)(=O)c2cc(-c3cnc(C)o3)ccc2OC)cc1Cl was read as Sm TGR inh -6% and Tb PYK inh 9%.
CC1CCc2nc(NC(=O)c3ccc(N4C(=O)CCC4=O)cc3)sc2C1 (stereo not drawn) was read as CHX counter 13*, Shiga toxin inh 35*, Sm TGR inh -7%, LmPK inhibitor 1% and Tb PYK inh 2%.
O=C(Nc1nc2n(n1)C(c1ccccc1)C=C(c1ccccc1)N2)c1ccco1 (stereo not drawn) was read as CHX counter -5, Shiga toxin inh 23, Sm TGR inh 1.8µM*, LmPK inhibitor 0%, Tb PYK inh -9% and Giardia FBPA inh 2%.
For CC1CCN(CCCCOc2ccc(Cl)cc2)CC1 the results were CHX counter -2, Shiga toxin inh -6, Sm TGR inh -11%, LmPK inhibitor 2%, Tb PYK inh 9% and Giardia FBPA inh inconclusive.
Cn1c(SCC(N)=O)nnc1-c1ccc(C(C)(C)C)cc1 was read as CHX counter 17*, Shiga toxin inh 14, Sm TGR inh 8%, LmPK inhibitor -5%, Tb PYK inh 4% and Giardia FBPA inh -2%.
CCCC1Cc2nc(Cl)c(C#N)cc2CO1 (stereo not drawn) was read as CHX counter -2, Shiga toxin inh -10, Sm TGR inh 40µM*, LmPK inhibitor -4%, Tb PYK inh -4% and Giardia FBPA inh -1%.
CCOC(=O)c1cnc2c(N=Nc3cccc(Cl)c3)c(N)nn2c1N was read as CHX counter 7, Shiga toxin inh -6, Sm TGR inh 11%, LmPK inhibitor 1% and Giardia FBPA inh 5%.
`CC(/C=N/NC(=O)CSc1nc(C)cc(C)n1)=C\c1ccccc1` gave CHX counter -5, Shiga toxin inh -11, Sm TGR inh -9%, LmPK inhibitor -1%, Tb PYK inh -4% and Giardia FBPA inh 2%.
`CC(=O)NC1=NN(C(C)=O)C(C)(c2ccco2)S1` (stereo not drawn) gave CHX counter 43*, Shiga toxin inh 59*, Sm TGR inh 4%, LmPK inhibitor -1%, Tb PYK inh 1% and Giardia FBPA inh 1%.
`CCCN1CCN(CCNC(=O)Nc2ccc(OC)cc2OC)CC1` gave Sm TGR inh 3% and Tb PYK inh -2%.
CC(C)CNC(=O)COCc1cc(-c2ccc3c(c2)OCO3)on1 was read as CHX counter 38*, Shiga toxin inh 100*, Sm TGR inh 2%, LmPK inhibitor 5%, Tb PYK inh -2% and Giardia FBPA inh 8%.
O=C(c1cccc(F)c1)N1CCC(c2c[nH]c3ccccc23)(c2c[nH]c3ccccc23)CC1 was read as Sm TGR inh -2% and Tb PYK inh -6%.
Screening Cc1ccc(/C(N)=N/OC(=O)c2ccc(F)cc2)cc1 returned CHX counter 49*, Shiga toxin inh 91*, Sm TGR inh -1%, LmPK inhibitor -2%, Tb PYK inh 6% and Giardia FBPA inh 2%.
Screening COc1ccc(CCNC(=O)Cc2c(C)c3cc4c(C)coc4c(C)c3oc2=O)cc1 returned Sm TGR inh -9% and Tb PYK inh 5%.
Screening CCOc1ccccc1NC(=O)Nc1ccc(Br)cc1C returned CHX counter -2, Shiga toxin inh 8, Sm TGR inh 1%, LmPK inhibitor -2%, Tb PYK inh -2% and Giardia FBPA inh 3%.
COc1ccccc1OCCCn1c(=O)sc2ccccc21 was read as CHX counter 28*, Shiga toxin inh 103, Sm TGR inh 8%, LmPK inhibitor 3%, Tb PYK inh -8% and Giardia FBPA inh -2%.
For CCc1cc2cc(C)cc(C)c2[nH]c1=S the results were CHX counter 8, Shiga toxin inh 37, Sm TGR inh -6%, LmPK inhibitor inconclusive, Tb PYK inh 11µM* and Giardia FBPA inh -7%.
O=C1NC2(CCCCC2)N=C1c1ccc(F)cc1 was read as CHX counter 2, Shiga toxin inh 30, Sm TGR inh 2%, LmPK inhibitor -2%, Tb PYK inh -4% and Giardia FBPA inh -11%.
COc1ccc(C(=O)c2ccc(Cl)c([N+](=O)[O-])c2)cc1 was read as CHX counter -2, Shiga toxin inh -7, Sm TGR inh inconclusive, LmPK inhibitor 2%, Tb PYK inh 0% and Giardia FBPA inh -4%.
Screening COc1ccccc1CC(=O)NCc1ccc2c(c1)OCO2 returned CHX counter 16*, Shiga toxin inh 29*, Sm TGR inh 4%, LmPK inhibitor 2%, Tb PYK inh 1% and Giardia FBPA inh -1%.
Screening Cc1csc(NC(=O)CSc2nncs2)n1 returned Sm TGR inh 6% and Tb PYK inh 5%.
`CCCCCCCCCCCCCCCCCC(=O)[O][Al]` gave Tb PYK inh 0%.
Screening CCN(CC)/[N+]([O-])=N/Oc1cc(O/N=[N+](\[O-])N(C)C)c([N+](=O)[O-])cc1[N+](=O)[O-] returned CHX counter 1, Shiga toxin inh -6 and Giardia FBPA inh 2%.
Screening CCn1ncc(Br)c1C(=O)Nc1ccc(C(C)C)cc1 returned CHX counter 64*, Shiga toxin inh 69*, Sm TGR inh -2%, LmPK inhibitor 0%, Tb PYK inh 2% and Giardia FBPA inh -1%.
Screening O=C1CCCC(O)=C1C=Nc1ccc(O)cc1 returned CHX counter 13, Shiga toxin inh 32, Sm TGR inh 3%, LmPK inhibitor -3%, Tb PYK inh -1% and Giardia FBPA inh 1%.
COc1ccc(CNc2nc3ccccc3n2C)c(OC)c1 was read as CHX counter 40*, Shiga toxin inh 82*, Sm TGR inh 0%, LmPK inhibitor 18µM*, Tb PYK inh -17% and Giardia FBPA inh -5%.
`CC(=O)c1cccc(NC(=O)c2ccc(C(=O)Nc3cccc(C(C)=O)c3)nc2)c1` gave CHX counter -4, Shiga toxin inh 39, LmPK inhibitor -4%, Tb PYK inh 4% and Giardia FBPA inh -9%.
For O=C(CSc1nnc2c(n1)[nH]c1ccccc12)OCc1ccccc1 the results were CHX counter -2, Shiga toxin inh -7, Sm TGR inh 9%, LmPK inhibitor 8%, Tb PYK inh -8% and Giardia FBPA inh 0%.
CCc1ccc(C(=O)Nc2nc(C)cs2)s1 was read as CHX counter 41*, Shiga toxin inh 36*, Sm TGR inh 14%, LmPK inhibitor -9%, Tb PYK inh 4% and Giardia FBPA inh -25%.
